These results are taken from PubChem BioAssay.

Broadly, the inhibition is the drop in the measured response relative to a control, in per cent.

The structures appear in SMILES notation. Unmarked numbers belong to inactive results. Active and inactive are the calls of the source. Unless noted, no stated cut-off is given here; in the data, active means inhibition above about 25%; inactive means the rest.

In assay [1] the target is Nuclear receptor coactivator 1 (Homo sapiens) (UniProt Q15788). As to the kind of experiment: SRC1 coactivator transcriptional activity inhibitors, confirmation, cell-based, luminescence, quadruplicate (AID 588820;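 active means mean inhibition above 46.68%, the untreated control wells mean plus 3 SD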;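 further: 0% = DMSO wells and 100% = gossypol 36 µM treated wells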). The note with it: HEK293 GAL4-SRC1 luciferase reporter, at 3.6 µM, stronger effect = higher value. (Reporter assays use an easily measured gene product as a stand-in for the process of interest.)
Sequence of Nuclear receptor coactivator 1 (Homo sapiens) (Q15788 whole entry, looked up, the tested form may be a part): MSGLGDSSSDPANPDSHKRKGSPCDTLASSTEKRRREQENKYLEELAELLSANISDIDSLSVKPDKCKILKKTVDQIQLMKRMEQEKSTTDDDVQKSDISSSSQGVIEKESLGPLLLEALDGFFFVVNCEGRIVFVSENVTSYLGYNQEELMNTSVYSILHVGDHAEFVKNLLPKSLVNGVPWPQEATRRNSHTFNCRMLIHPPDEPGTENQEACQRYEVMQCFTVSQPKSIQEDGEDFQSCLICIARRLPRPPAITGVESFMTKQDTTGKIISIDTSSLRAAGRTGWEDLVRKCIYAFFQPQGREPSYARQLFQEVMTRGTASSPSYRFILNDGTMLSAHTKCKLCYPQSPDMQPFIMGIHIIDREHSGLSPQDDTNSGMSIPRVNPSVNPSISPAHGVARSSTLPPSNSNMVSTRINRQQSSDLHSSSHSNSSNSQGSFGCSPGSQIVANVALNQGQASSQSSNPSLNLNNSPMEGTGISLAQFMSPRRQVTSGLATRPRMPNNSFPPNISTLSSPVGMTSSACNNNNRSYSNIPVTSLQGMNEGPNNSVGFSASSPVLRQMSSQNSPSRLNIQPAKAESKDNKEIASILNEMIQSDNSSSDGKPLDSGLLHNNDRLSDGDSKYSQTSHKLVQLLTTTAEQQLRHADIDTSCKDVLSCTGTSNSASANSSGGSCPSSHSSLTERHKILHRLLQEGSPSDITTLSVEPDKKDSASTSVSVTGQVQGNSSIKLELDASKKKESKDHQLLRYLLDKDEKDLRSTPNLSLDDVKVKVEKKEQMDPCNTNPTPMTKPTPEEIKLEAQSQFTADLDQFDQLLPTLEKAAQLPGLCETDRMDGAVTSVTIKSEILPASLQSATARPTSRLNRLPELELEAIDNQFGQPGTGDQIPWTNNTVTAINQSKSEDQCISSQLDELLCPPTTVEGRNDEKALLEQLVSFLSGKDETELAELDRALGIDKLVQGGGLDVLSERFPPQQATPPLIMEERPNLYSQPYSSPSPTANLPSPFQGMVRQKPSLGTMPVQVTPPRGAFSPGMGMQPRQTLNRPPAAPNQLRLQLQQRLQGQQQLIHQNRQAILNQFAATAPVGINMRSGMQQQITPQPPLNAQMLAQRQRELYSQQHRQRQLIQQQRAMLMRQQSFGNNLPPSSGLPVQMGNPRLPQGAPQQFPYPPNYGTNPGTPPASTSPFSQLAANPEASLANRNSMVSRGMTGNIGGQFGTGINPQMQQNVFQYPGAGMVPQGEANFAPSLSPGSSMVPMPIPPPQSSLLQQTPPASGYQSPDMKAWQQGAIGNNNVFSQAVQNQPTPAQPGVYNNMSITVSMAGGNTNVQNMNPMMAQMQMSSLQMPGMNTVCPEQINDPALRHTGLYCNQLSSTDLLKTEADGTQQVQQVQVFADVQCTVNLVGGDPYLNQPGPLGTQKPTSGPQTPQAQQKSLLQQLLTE

A short description of assay [2]: VP16 transactivation inhibitors, counter-screen for SRC1 inhibitor project, cell-based, luminescence, high throughput (AID 588824). The conditions noted are these: cell-based VP16 transactivation luciferase luminescence; at 3.6 µM; stronger effect = higher value. For orientation: A counterscreen serves to expose hits that act by an unwanted route or on another target.

Consider `CC1CN(c2nc3ccccc3nc2SCC(=O)Nc2cccc(C(F)(F)F)c2)CC(C)O1` (stereo not given), for which the inhibition in assay [1] was -15.1%; in assay [2], 5.85%.

Regarding `Cc1ccccc1COc1cccc(/C=N/NC(=O)c2nnn(-c3nonc3N)c2C)c1`, the inhibition was 7.5% in assay [1] and 18.5% in assay [2].

For the molecule `O=C(COc1ccc(S(=O)(=O)Nc2ccccc2)cc1)NCc1ccncc1`, the inhibition in assay [1] is -7.07%; in assay [2] it was 2.08%.

On to `CC(=O)c1sc2nc(C)c3c(c2c1N)CCCC3`, for which the inhibition is 13.4% in assay [1] and 3.88% in assay [2].

In the case of `COc1ccccc1CCC(=O)Nc1cccc(S(=O)(=O)N2CCCCCC2)c1`, the inhibition in assay [1] was -1.96%; in assay [2], -7.85%.

As for `Cc1ccc(S(=O)(=O)NCc2ccc3c(c2)OCO3)cc1C`, the inhibition in assay [1] is -20.8%; in assay [2], 1.6%.

On to `COc1ccc(-c2cn[nH]c2C)cc1`, for which the inhibition is -12% in assay [1] and 5.39% in assay [2].

Consider `COc1ccc(CCNC(=O)[C@H](CCSC)NC(=O)N2CCn3c2nc2ccccc23)cc1OC`, for which the inhibition in assay [1] was 1.44%; in assay [2] it was -3.22%.

In the case of `c1ccc2c(c1)ccc1ncccc12`, the inhibition is 1.02% in assay [1] and 6.62% in assay [2].

In the case of `O=C(C[C@H]1C[C@H](C(=O)N2CCOCC2)[C@@]2(CCC3CCCC3)c3[nH]c4ccc(Cl)cc4c3CCN2C1=O)NCCCn1ccnc1`, the values for the inhibition in assay [1] and in assay [2] were -4.01% and 2.48%, respectively.

On to `O=C(COc1ccc(Cl)cc1Cl)NN1C(=O)C2C3C=CC(C3)C2C1=O` (stereo not given), for which the figures for the inhibition in assay [1] and in assay [2] were -1.23% and -10.4%, respectively.

`COc1cc2c(cc1OC)CN(C(=O)c1cc(S(=O)(=O)N3CCOCC3)ccc1C)CC2`: the results for the inhibition in assay [1] and in assay [2] were 1.45% and 7.41%, respectively.

Regarding `COc1ccc(CC(=O)Nc2ccc3c(c2)CCC3)cc1OC`, the inhibition was 10.1% in assay [1] and 2.91% in assay [2].

For the molecule `O=C(O)c1ccccc1-c1c2cc(I)c(=O)c(I)c-2oc2c(I)c(O)c(I)cc12`, the figures for the inhibition in assay [1] and in assay [2] were 18.7% and 15.7%, respectively.

As to `COc1ccc(Nc2cc(C)nc(NCc3ccccc3)n2)cc1`, the inhibition in assay [1] is 12.3%; in assay [2], 23.2%.

Consider `CC(=O)C1=C(C)NC2=C(C(=O)CC(C)(C)C2)C1C` (stereo not given), for which the inhibition in assay [1] was 28%; in assay [2] it was 15.6%.

Consider `COc1ccc(CCNc2ncnc3c2[nH]c2cc(OC)c(OC)cc23)cc1OC`, for which the inhibition was -33.2% in assay [1] and -14.5% in assay [2].

Regarding `O=C(NC(=S)Nc1cccc(Cl)c1N1CCCCC1)c1ccco1`, the inhibition was -11.6% in assay [1] and 7.26% in assay [2].

For the molecule `Cc1ccc(S(=O)(=O)NCCC2=CCCCC2)cc1`, the inhibition in assay [1] was -5.59%; in assay [2] it was 7%.

For the molecule `Cc1csc(N=Cc2ccc([N+](=O)[O-])o2)n1`, the figures for the inhibition in assay [1] and in assay [2] were 30.6% and 32.2% (active), respectively.

For `O=C(CCn1cnc(-c2ccccc2)c1-c1ccccc1)N/N=C/c1ccccc1O`, the inhibition in assay [1] is 18.6%; in assay [2], 11.4%.

In the case of `Cc1c(/C(O)=C2\C(=O)C(=O)N(CCCN(C)C)C2c2ccccc2)cnn1-c1ccccc1` (stereo not given), the inhibition in assay [1] was 6.48%; in assay [2], -4.83%.

In the case of `Cn1ncc(Cl)c1C(=O)NCc1cc(C(C)(C)C)n[nH]1`, the inhibition in assay [1] was -8.52%; in assay [2], -4.25%.

Consider `O=C1NC2(CCN(Cc3ccccc3)CC2)Oc2ccccc21`, for which the inhibition in assay [1] was -21.7%; in assay [2], -3.3%.

`COc1ccc2c(c1)c(C(C)=O)c(C)n2-c1ccccc1`: the inhibition in assay [1] was 13.5%; in assay [2], 19.1%.

In the case of `COc1ccc(Oc2nc3c(c(=O)n(C)c(=O)n3C)n2C)cc1`, the figures for the inhibition in assay [1] and in assay [2] were 24.8% and 16.6%, respectively.

For the molecule `CCOC(=O)c1ccc2c(c1)n(CC)c(/C=C/N(C)c1ccccc1)[n+]2CC`, the results for the inhibition in assay [1] and in assay [2] were 29.7% and 62.3% (active), respectively.

As to `O=C(NC(=S)NCC1CCCO1)c1ccccc1[N+](=O)[O-]` (stereo not given), the results for the inhibition in assay [1] and in assay [2] were -12.7% and -12%, respectively.

As to `COc1cc(OC)c(OC)cc1/C=C1\CC(C)C/C(=C\c2cc(OC)c(OC)cc2OC)C1=O` (stereo not given), the results for the inhibition in assay [1] and in assay [2] were -33.6% and 2.73%, respectively.

As for `Cc1ccc(S(=O)(=O)N(C)c2ccc(C(=O)Nc3ccccc3C(=O)N3CCOCC3)cc2)cc1`, the inhibition is -10.1% in assay [1] and -3.41% in assay [2].

Consider `CC(C)Oc1ccccc1NC(=O)CSc1nc2ccccc2c(=O)n1C`, for which the inhibition was -5.84% in assay [1] and 13.4% in assay [2].

As to `Cc1cccc(-n2ncc3c2CCCC3NC(=O)CCN2CCCCO2)c1C` (stereo not given), the values for the inhibition in assay [1] and in assay [2] were -0.83% and -2.39%, respectively.

As for `CCc1ccc(NC(=O)c2ccc(F)c(S(=O)(=O)N(CC)c3ccccc3)c2)cc1`, the inhibition is 3.58% in assay [1] and 13.5% in assay [2].

With `COC(=O)c1ccc2c(c1)NC(=O)c1ccccc1S2`, the inhibition in assay [1] is -8.66%; in assay [2], -1.54%.

Consider `CCCc1cc(C(=O)N(C)CC(=O)Nc2ccc(OCC)c(OCC)c2)sc1C`, for which the inhibition in assay [1] is 20.5%; in assay [2], 17.3%.

For the molecule `O=C(NC1CCCCC1)c1n[nH]c2c1CCCCC2`, the inhibition in assay [1] is -44.7%; in assay [2], -18.1%.

For `COCCn1c(SCC(=O)Nc2cccc(NC(C)=O)c2)nc2c([nH]c3ccccc32)c1=O`, the results for the inhibition in assay [1] and in assay [2] were -31.7% and -16.2%, respectively.

Consider `CCOc1ccc(NC(=O)CN(C)C(=O)C2CCN(c3ncnc4sc(C)c(C)c34)CC2)cc1OCC`, for which the inhibition in assay [1] is 0.38%; in assay [2], 3.14%.

`COC(=O)C1CCCCN1C(=O)c1cc(COc2cccc3cnccc23)on1` (stereo not given): the results for the inhibition in assay [1] and in assay [2] were 30.8% and 43.3% (active), respectively.

With `COc1ccc(CN2CCN(C(=O)c3ccc(S(=O)(=O)N4CCCCCC4)cc3)CC2)cc1`, the inhibition in assay [1] was -2.25%; in assay [2], 25.6% (active).

Turning to `O=C(CNC(=O)c1ccco1)Nc1ccncc1`, the inhibition in assay [1] is -25.7%; in assay [2], -3.08%.

Regarding `COc1cc(OC)cc(C(=O)NNC(=O)c2ccccn2)c1`, the inhibition in assay [1] was 10.7%; in assay [2], 2.65%.

As for `COc1ccc(CNC(=O)C(c2ccc(C)cc2)N(Cc2cccs2)C(=O)c2ccc3c(c2)OCCO3)cc1` (stereo not given), the results for the inhibition in assay [1] and in assay [2] were -13.9% and -1.62%, respectively.

In the case of `CN(Cc1ccc(OC(F)F)cc1)C(=O)c1cccc(S(=O)(=O)N2CCN(Cc3ccccc3)CC2)c1`, the inhibition in assay [1] is -14%; in assay [2], 35% (active).

With `CCOc1cccc(/C=N/NC(=O)c2cc(C3CC3)[nH]n2)c1O`, the inhibition in assay [1] is 21.5%; in assay [2] it was 21.7%.

As to `COc1ccc(-c2[nH]ncc2CN(C)Cc2nonc2C)c(OC)c1`, the inhibition in assay [1] was -25%; in assay [2] it was -13.1%.

As to `CCOc1ccc(CSC(=N)N)cc1Cl`, the inhibition in assay [1] is -21.1%; in assay [2], 9.52%.

As to `CCCN(CCC)CCCNC(=O)c1cn(C)c2ccc(S(=O)(=O)N(C)C3CCCCC3)cc2c1=O`, the figures for the inhibition in assay [1] and in assay [2] were -13.7% and -9.68%, respectively.

Take `O=C(NC1CCCC1)C1CCN(C(=O)c2cccc(Cl)c2)CC1`: the inhibition is -22.6% in assay [1] and -3.66% in assay [2].

As for `CCc1ccc(NC(=O)C2CCN(S(=O)(=O)c3ccc4c(c3)CC(C)N4C(C)=O)CC2)cc1` (stereo not given), the inhibition in assay [1] is -7.12%; in assay [2], 12.7%.

In the case of `Cc1ccc(Oc2ccccc2NC(=O)CSCC(=O)Nc2cc(C)on2)cc1`, the values for the inhibition in assay [1] and in assay [2] were 1.59% and 16.1%, respectively.

Take `O=C(NC1CCCC1)C(c1ccccc1)N(Cc1ccco1)C(=O)Cc1cccs1` (stereo not given): the inhibition is 17.7% in assay [1] and 31.5% (active) in assay [2].

Turning to `CCC1(c2ccccc2)NC(=O)N(CC(=O)Nc2ccccc2C(=O)NC2CCCC2)C1=O` (stereo not given), the inhibition is -5.15% in assay [1] and -0.59% in assay [2].

As to `COc1ccc(NC(=O)CN(C)C(=O)c2ccc(N3CCCCC3)c([N+](=O)[O-])c2)cc1`, the inhibition in assay [1] and in assay [2] was -5.37% each time.

Regarding `Cc1csc2ncnc(NCCc3ccccn3)c12`, the inhibition in assay [1] was -2.8%; in assay [2], 21.8%.

In the case of `Cc1cccc(Oc2ncnc(N)c2[N+](=O)[O-])c1C`, the inhibition was -14.1% in assay [1] and 5.89% in assay [2].

For the molecule `COc1ccc(N2CCN(C(=O)c3ccc(CS(=O)c4cccc(C)c4)o3)CC2)cc1` (stereo not given), the results for the inhibition in assay [1] and in assay [2] were -16.2% and -2.71%, respectively.

As to `C(=N\Nc1nc2ccccc2[nH]1)/c1ccc2ncccc2c1`, the inhibition is -40.4% in assay [1] and -63.6% in assay [2].

Turning to `Cc1ccc(-n2ccc(-c3nn(-c4ccccc4)ccc3=O)n2)cc1`, the figures for the inhibition in assay [1] and in assay [2] were 6.13% and 13.3%, respectively.

For `COc1ccccc1C(NC(C)=O)c1cc(Cl)c2cccnc2c1O` (stereo not given), the inhibition was 31.7% in assay [1] and 26.6% (active) in assay [2].

For `CCN(CC(=O)Nc1c(F)cccc1F)C(=O)Cc1csc(-c2ccccc2)n1`, the inhibition in assay [1] was -10.5%; in assay [2], -7.28%.

As for `COc1ccc(-c2n[nH]c(=S)n2-c2ccc(C)cc2)cc1`, the inhibition in assay [1] was -68.5%; in assay [2], -40%.

With `COc1ccc(OC)c(NC(=O)c2cc(-c3c(C)cc(C)cc3O)n[nH]2)c1`, the inhibition in assay [1] is 11.1%; in assay [2], 6.02%.

`N#CC1(NC(=O)CSc2nnc(-c3ccccc3F)o2)CCCCC1`: the inhibition in assay [1] is -24.1%; in assay [2], -10.4%.

With `O=C(Nc1ccn(Cc2c(F)c(F)c(F)c(F)c2F)n1)c1ccc(COc2ccccc2Cl)cc1`, the inhibition is 3.66% in assay [1] and 8.16% in assay [2].

Consider `C=C(C)c1cccc(C(C)(C)NC(=O)N(Cc2ccccc2)Cc2ccco2)c1`, for which the inhibition in assay [1] was -2.08%; in assay [2], -0.46%.

Consider `COc1ccc(-c2cc(C(=O)N(C)CC(=O)Nc3cccc(F)c3)c3ccccc3n2)cc1OC`, for which the inhibition in assay [1] is -19.1%; in assay [2], -8.17%.

Regarding `COc1ccccc1-c1cccc(-c2nc(C(=O)N3CCCCC3)cc3c2[C@H](CCO)N(S(=O)C(C)(C)C)C3)c1` (stereo not given in full), the results for the inhibition in assay [1] and in assay [2] were -56.9% and -21.5%, respectively.

Regarding `COc1ccc(-c2cc(N3C(=O)Nc4ccccc4N3O)n[nH]2)c(OC)c1`, the values for the inhibition in assay [1] and in assay [2] were 25.8% and 20.1%, respectively.

Regarding `Cc1csc(-c2cc(C(=O)NCc3cc(C(F)(F)F)cc(C(F)(F)F)c3)n[nH]2)c1`, the inhibition in assay [1] was 20.5%; in assay [2], 47.2% (active).
